Test results from paper PMC4336329 (PLoS ONE, 2015).
Hit rate of the full screen: of about 310,000 compounds, about 2,200 (0.71%) showed an effect of 50% or more. The effect is printed as a negative number. For the sample, strong results were picked, then their nearest neighbours and some compounds at random.

biological target: human ether-à-go-go-related gene (hERG) potassium channel (human, UniProt Q12809); experiment: primary screen, population patch clamp on CHO cells stably expressing hERG; higher = less effect of the substance
Sequence (Q12809 whole entry, looked up): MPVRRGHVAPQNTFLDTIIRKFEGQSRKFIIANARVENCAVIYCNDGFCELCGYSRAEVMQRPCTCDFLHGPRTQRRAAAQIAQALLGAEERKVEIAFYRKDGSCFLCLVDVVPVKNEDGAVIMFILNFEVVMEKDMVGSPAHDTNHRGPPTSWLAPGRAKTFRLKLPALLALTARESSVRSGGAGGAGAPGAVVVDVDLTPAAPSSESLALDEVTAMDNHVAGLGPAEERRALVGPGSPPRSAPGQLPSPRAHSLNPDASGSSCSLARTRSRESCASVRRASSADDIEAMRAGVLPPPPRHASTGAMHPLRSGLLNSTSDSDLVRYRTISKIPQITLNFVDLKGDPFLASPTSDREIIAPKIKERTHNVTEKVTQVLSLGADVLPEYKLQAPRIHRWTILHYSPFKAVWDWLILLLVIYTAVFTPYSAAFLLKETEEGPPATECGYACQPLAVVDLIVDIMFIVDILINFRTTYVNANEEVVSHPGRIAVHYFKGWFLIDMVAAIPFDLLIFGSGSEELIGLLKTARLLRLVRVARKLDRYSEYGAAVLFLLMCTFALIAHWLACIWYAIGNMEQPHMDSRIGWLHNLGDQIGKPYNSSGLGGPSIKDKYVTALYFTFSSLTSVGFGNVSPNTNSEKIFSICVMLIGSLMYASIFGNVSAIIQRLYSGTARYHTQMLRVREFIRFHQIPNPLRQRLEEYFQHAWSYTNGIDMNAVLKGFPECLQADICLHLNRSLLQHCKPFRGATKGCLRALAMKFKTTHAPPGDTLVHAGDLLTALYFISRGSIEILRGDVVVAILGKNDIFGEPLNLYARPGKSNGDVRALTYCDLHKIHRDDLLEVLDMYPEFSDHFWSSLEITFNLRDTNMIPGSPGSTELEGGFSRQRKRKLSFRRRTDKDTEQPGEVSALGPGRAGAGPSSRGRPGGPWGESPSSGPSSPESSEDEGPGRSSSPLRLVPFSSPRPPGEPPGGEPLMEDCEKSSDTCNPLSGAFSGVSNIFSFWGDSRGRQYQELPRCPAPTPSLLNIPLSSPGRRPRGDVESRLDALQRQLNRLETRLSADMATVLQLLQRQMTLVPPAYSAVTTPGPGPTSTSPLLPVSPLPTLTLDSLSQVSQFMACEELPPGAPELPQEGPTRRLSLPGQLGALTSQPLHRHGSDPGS

SMILES	hERG current change (%, negative = inhibition) at 1uM [%]
COc1ccc(CN2CCOCCOCCOCC2)cc1	-21.8
CN1CCN(NC(=O)c2ccccc2F)CC1	11.7
c1cc2c(cc1C1CCCCC1)c1c3n2CCN=C3CCC1	11.4
O=C(CN(Cc1ccc(Br)cc1)S(=O)(=O)c1ccccc1)NCC1CCCO1 (centres unmarked)	11.8
CCNC(=S)NC1CC2CCCC(C1)N2Cc1ccc(C)cc1 (centres unmarked)	-12.3
COc1ccc(-c2cc(C(=O)NCCc3ccc(S(N)(=O)=O)cc3)c3ccccc3n2)cc1	11.6
Cc1ccc(CN2CCN(Cc3cccc4c3OCO4)CC2CCO)cc1 (centres unmarked)	-16.1
O=C(NC1CCN(Cc2ccccc2)CC1)C1CCN(S(=O)(=O)c2ccccc2)CC1	1.18
Fc1ccc(CSc2nnc3ccc(-c4ccncc4)nn23)cc1	-61.2
COc1cccc(C(=O)Nc2cccc(C(C)=O)c2)c1	11.4
Cc1ccc(N(C)S(=O)(=O)c2cccc(C(=O)Nc3ccc(C)cn3)c2)cc1	15.7
CN1CCN(C(CNS(=O)(=O)c2ccc(Br)cc2)c2ccc3c(c2)OCO3)CC1 (centres unmarked)	-59.5
O=C(CSc1ncn[nH]1)c1cccc([N+](=O)[O-])c1	11.5
CC(C)Oc1ccc(CCC(=O)N/N=C/c2ccc3c(c2)OCO3)cc1	16.1
COc1ccc(/C=N/NC(=O)C2c3ccccc3Oc3ccccc32)c(OC)c1	11.6
Cc1cc(O)c(C(C)C)cc1NC(=O)Cn1nc(C)c2ccccc2c1=O	-6.85
COc1ccc(C2c3ccc(O)cc3Oc3ncn4nc(-c5ccccn5)nc4c32)cc1OC (centres unmarked)	-50.1
O=C(Nc1cc(SCC(O)CO)cc([N+](=O)[O-])c1)c1ccc(-n2cnnn2)cc1 (centres unmarked)	17.4
Cl.OC(COCc1ccccc1)CN1CCCC1 (centres unmarked)	1.21
CCC(C)(C)c1ccc(OCCCC[n+]2ccc(C)cc2)c(C(C)(C)CC)c1.[Br-]	-34.5
Cn1c(SCC(=O)NCCc2ccccc2)ncc(C(=O)Nc2ccc(F)cc2)c1=O	12.5
N#Cc1ncc(-c2ccc3c(c2)OCCOCCOCCOCCOCCO3)nc1C#N	-84.8
COc1cc(/C=C/C2=CC(C)(C)NC(=S)N2)cc(OC)c1OC	8.95
